Compound activity from PubChem BioAssay.
Compounds with a hit are over-represented: about 4.3% of the library has one in this group of screens.
rCAG binder: molecules binding r(CAG) RNA repeats; AID 651821; 1.3% of 370,000 active; r(CAG) RNA repeat, TO-PRO-1 dye displacement fluorescence; inhibition, % at 3 µM;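 active = inhibition above the plate cutoff, the mean of all test compounds on that plate plus 3 SD, cut at about 35% in these data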;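 also: higher means more dye released from RNA so lower well fluorescence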
NR3A LBD binder: NR3A (human) ligand-binding domain modulation. NR3A LBD differential scanning fluorimetry, Tm shift; 0% = protein alone, 100% = glycine-bound protein. Tm shift relative to glycine control, % at 25 µM. 2.5% of 340,000 active. AID 1259313;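 active = melting temperature shift of at least 10% of the positive control shift, at one fixed dose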
FAS TE block: blocks the thioesterase domain of human fatty acid synthase; 0.67% of 360,000 active; recombinant FAS-TE, OMFH fluorogenic substrate, fluorescence endpoint; inhibition, % at 15 µM;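 active = compounds whose normalised, plate-corrected inhibition of enzyme fluorescence in the single-dose primary screen is 50% or more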
Target sequence (P49327 whole entry, looked up, the tested form may be a part): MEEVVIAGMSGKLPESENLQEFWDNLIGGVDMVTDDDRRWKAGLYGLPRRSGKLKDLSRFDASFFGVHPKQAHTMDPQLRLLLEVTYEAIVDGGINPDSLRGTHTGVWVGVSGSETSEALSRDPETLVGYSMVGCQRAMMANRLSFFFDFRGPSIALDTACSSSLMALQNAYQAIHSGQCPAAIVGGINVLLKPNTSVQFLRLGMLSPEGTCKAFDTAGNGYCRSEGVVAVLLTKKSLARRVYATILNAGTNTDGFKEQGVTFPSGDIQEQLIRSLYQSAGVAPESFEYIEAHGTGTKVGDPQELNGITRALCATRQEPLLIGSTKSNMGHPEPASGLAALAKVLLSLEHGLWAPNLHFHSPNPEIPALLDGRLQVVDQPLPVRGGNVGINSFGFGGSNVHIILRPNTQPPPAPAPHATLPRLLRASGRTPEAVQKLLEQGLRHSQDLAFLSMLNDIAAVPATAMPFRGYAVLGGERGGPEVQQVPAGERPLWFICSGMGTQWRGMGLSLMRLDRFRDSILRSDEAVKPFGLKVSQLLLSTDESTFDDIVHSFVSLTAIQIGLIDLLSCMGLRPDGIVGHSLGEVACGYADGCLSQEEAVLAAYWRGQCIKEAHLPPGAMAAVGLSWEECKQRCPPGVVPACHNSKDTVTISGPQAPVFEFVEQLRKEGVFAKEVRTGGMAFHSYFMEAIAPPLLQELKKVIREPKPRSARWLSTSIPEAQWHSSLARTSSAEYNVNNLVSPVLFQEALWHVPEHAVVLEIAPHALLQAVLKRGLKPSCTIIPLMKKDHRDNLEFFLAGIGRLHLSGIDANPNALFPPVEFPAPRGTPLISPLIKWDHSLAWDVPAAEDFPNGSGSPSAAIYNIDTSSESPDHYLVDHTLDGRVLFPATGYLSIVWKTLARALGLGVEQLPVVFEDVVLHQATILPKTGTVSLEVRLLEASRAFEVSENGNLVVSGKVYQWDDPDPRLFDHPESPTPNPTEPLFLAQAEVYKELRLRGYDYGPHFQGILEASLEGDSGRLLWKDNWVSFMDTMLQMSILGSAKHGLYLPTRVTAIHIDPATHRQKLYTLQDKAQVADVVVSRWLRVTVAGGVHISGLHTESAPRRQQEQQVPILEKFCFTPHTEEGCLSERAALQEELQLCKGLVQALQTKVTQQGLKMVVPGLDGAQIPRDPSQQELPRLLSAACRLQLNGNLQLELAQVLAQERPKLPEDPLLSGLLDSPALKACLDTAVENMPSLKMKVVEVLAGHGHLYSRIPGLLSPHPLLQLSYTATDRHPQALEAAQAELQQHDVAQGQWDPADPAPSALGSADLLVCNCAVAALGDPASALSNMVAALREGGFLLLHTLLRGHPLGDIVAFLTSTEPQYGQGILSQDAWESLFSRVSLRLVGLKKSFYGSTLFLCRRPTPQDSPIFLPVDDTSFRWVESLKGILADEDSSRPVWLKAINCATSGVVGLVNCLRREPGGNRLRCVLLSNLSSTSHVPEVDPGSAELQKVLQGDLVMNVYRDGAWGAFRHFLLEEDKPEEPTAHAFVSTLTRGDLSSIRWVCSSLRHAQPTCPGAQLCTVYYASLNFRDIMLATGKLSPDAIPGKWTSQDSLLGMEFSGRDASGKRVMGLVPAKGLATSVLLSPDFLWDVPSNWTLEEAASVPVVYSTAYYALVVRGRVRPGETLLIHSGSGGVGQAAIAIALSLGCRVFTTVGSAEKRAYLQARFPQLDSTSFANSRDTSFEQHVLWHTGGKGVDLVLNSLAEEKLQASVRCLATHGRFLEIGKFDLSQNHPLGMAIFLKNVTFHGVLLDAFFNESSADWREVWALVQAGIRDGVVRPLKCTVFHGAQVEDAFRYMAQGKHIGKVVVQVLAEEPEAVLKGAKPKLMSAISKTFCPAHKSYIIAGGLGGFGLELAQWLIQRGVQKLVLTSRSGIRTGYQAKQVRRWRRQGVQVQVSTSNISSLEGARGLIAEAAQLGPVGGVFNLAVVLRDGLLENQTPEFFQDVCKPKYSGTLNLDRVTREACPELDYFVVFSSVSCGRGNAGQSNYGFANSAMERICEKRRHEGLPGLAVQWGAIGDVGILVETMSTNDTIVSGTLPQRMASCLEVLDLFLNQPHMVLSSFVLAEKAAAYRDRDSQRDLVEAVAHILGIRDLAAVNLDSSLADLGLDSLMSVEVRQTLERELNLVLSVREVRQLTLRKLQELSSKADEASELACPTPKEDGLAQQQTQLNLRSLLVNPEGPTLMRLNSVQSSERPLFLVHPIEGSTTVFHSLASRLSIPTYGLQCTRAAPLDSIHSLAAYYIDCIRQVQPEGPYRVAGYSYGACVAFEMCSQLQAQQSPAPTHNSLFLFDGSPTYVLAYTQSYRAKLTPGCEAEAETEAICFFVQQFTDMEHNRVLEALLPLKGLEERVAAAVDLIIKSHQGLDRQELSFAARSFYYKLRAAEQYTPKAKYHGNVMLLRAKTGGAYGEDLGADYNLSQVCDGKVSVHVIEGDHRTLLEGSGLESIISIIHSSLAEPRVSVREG
NadD inh: blocks S. aureus nicotinate mononucleotide adenylyltransferase. purified NadD enzyme, colorimetric absorbance read-out. inhibition, % at 20 µM. 0.78% of 360,000 active; in the data active = inhibition above about 26%
FAS-TE conf: FAS thioesterase (human) inhibition, confirmation | shares compounds with FAS TE block | recombinant FAS-TE, OMFH fluorogenic substrate, fluorescence | inhibition, % at 15 µM | 45% of 2,300 active | AID 624325;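 active = compounds inhibiting the enzyme by at least 50% at 15 µM in any one of the replicates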
Each line names hits and unclear results; the compound was inactive in the other large screens (follow-up assays come after a bar, where shown).

CC1(c2ccccc2)CC(C)(C)N2C(=O)/C(=C3\SC(=S)NC3=O)c3cccc1c32 (stereo unspecified)	FAS TE block 78, NadD inh 35 | FAS-TE conf inactive
C/C=C/C=C/C(=O)OC(C)C(=O)Nc1cc([N+](=O)[O-])ccc1OC (stereo unspecified)	FAS TE block 73 | FAS-TE conf 60
CC(C)NC(=O)CCn1nnc(-c2cccs2)n1	none (no result: NR3A LBD binder, FAS TE block, NadD inh)
O=C1OC(c2ccccc2)=N/C1=C/c1cccc(OC(=O)c2cccs2)c1	none
COc1ccccc1N(C(=O)c1cncc(Br)c1)c1nc(-c2ccc(C)cc2)cs1	FAS TE block 56 | FAS-TE conf inactive
CCc1ccc([C@H]2[C@@H]3C(=O)C[C@@H]4C(=O)N(C5CCCCC5)C(=O)[C@@H]4[C@@H]3CN2S(=O)(=O)c2ccc(C)cc2)cc1	FAS TE block 72 (no result: NR3A LBD binder) | FAS-TE conf inactive
C=CCn1cc(C(=O)NCc2ccco2)c(=O)c2cc(S(=O)(=O)N3CCCCCC3)ccc21	FAS TE block 61 | FAS-TE conf 70
COC(=O)c1cc2c(c3c4cc(F)ccc4n(S(=O)(=O)c4ccc(C)cc4)c13)C(=O)N(Cc1ccc(C(F)(F)F)cc1)C2	none (no result: NR3A LBD binder, FAS TE block, NadD inh)
Cc1cc(/C=C(\C#N)C(=O)Nc2ccc(F)cc2)c(C)n1-c1ccc(N2CCOCC2)c([N+](=O)[O-])c1	FAS TE block 62 | FAS-TE conf inactive
Cc1cc2nnc(SCC(=O)Nc3cc(S(=O)(=O)N4CCOCC4)ccc3Cl)n2c2ccccc12	none
Cc1cccc(NC(=S)/N=C(\N)Nc2nc(C)c3ccccc3n2)c1	FAS TE block 59 | FAS-TE conf inactive
COC(=O)c1cc(C)oc1C	none (no result: NR3A LBD binder, FAS TE block, NadD inh)
O=C(Nc1ccccc1)C1=C(c2ccccc2)S(=O)(=O)CCS1(=O)=O	FAS TE block 80 | FAS-TE conf inactive
CCCCN(C(=O)CSc1nnc(-c2ccc(Cl)cc2)o1)c1c(N)n(CC(C)C)c(=O)[nH]c1=O	none
COc1ccc(NS(=O)(=O)c2cc(NC(=O)c3ccc(Cl)cc3)ccc2N2CCOCC2)cc1	FAS TE block 53 | FAS-TE conf inactive
O=C(CCCCCn1c(=S)[nH]c2ccc(N3CCOCC3)cc2c1=O)NCCc1ccccc1	none
CC1CCc2nc3ccccc3c(C(=O)OCC(=O)NC3CCS(=O)(=O)C3)c2C1 (stereo unspecified)	none
Nc1nc(SCC(=O)Nc2ccc([N+](=O)[O-])cc2Br)n[nH]1	none
O=C1c2cccc3cccc(c23)C(=O)N1OS(=O)(=O)c1ccc(Cl)cc1	FAS TE block 52 | FAS-TE conf inactive
COc1ccc2c(c1)OC[C@H]1[C@H]2N2C(=O)CN(Cc3ccc(F)cc3)C(=O)[C@@]2(C)[C@H]1c1ccccc1	FAS TE block 60.8 | FAS-TE conf inactive
Cc1cccc(C2=NN(c3ccc(Br)cc3)[C@@H](C(=O)N3CCOC3=O)[C@@H]2c2ccc([N+](=O)[O-])cc2)c1	FAS TE block 85.1 | FAS-TE conf inactive
Cn1c2ccccc2c2nnc(SCc3ccc4nonc4c3)nc21	FAS TE block 58 | FAS-TE conf inactive
C=CCn1c(SCc2cc([N+](=O)[O-])cc3c2OCOC3)nc2cc(C(=O)O)ccc2c1=O	FAS TE block 83 | FAS-TE conf 77
Cc1ccc2nc(-c3cccc(NC(=O)c4ccc5c(c4)OCCO5)c3)oc2c1	none
COc1ccc(Cl)cc1Nc1nc(C)cc(=O)[nH]1	none
COc1ccc(S[C@]2(C(=O)N3CCN(c4ncccn4)CC3)CC(=O)N(C(=O)C3CC3)[C@@H]2c2ccc(OC)cc2)cc1	none (no result: NR3A LBD binder, FAS TE block, NadD inh)
CCN1CCN(c2c(S(=O)(=O)c3ccc(Cl)cc3)cnc3ccccc23)CC1	none (no result: NR3A LBD binder, FAS TE block, NadD inh)
O=S(=O)(c1ccc(Cl)s1)N1CCC(c2nc3ccccc3o2)CC1	none (no result: NR3A LBD binder, FAS TE block, NadD inh)
NNc1nnnc2c1sc1nc(N3CCOCC3)c3c(c12)CCCC3	none (no result: rCAG binder, FAS TE block, NadD inh)
CN1[C@H](Cc2ccccc2)COc2cc(N3CCCC3)ccc2S1(=O)=O	none (no result: NR3A LBD binder, FAS TE block, NadD inh)
CCCCc1[nH]c(=O)c(C#N)c2c1CSC(C)(C)C2	none
COc1ccc2nc(N3CCCCC3)c(/C=C3\SC(=S)NC3=O)cc2c1	FAS TE block 62 | FAS-TE conf inactive
O=C(O)CSc1nc2ccccc2o1	none
Cc1cc(C)cc(NC(=O)C2(C(=O)C3CC3)CC(c3ccccc3C(F)(F)F)=NO2)c1 (stereo unspecified)	none (no result: NR3A LBD binder, FAS TE block, NadD inh)
CC1CCN(c2nc(Cl)nc(Nc3ccc([N+](=O)[O-])cc3)n2)CC1	FAS TE block 54.1 | FAS-TE conf inactive
S=c1nc2ccccc2c2nc(-c3ccccc3)[nH]n12	none
Cc1ccc([N+](=O)[O-])cc1S(=O)(=O)N(C(=O)c1ccncc1)c1ccc2oc3c(c2c1)CCCC3	FAS TE block 72 | FAS-TE conf inactive
Cc1ccccc1OCC(=O)NC(=S)Nc1ccc(Br)c(C)n1	none
COc1cccc(-c2ncn(CCc3ccccc3OC)c2CC(C)C)c1	none (no result: NR3A LBD binder, FAS TE block, NadD inh)
O=C(c1ccc(Cl)cc1)[C@@H]1[C@@H]2C(=O)N(c3ccccc3)C(=O)[C@@H]2C2c3ccccc3C=NN21 (stereo partly specified)	FAS TE block 52.3 | FAS-TE conf inactive
Cc1ccccc1C1=C/C(=C(\SS/C(C(=O)c2ccc(OCC(=O)O)c(Cl)c2Cl)=C2\C=C(c3ccccc3C)SS2)C(=O)c2ccc(OCC(=O)O)c(Cl)c2Cl)SS1	FAS TE block 83 | FAS-TE conf 88
Cc1ccc(-c2nnc3ccc(SCC(=O)N4CCCc5ccccc54)nn23)cc1	NR3A LBD binder 18.4, FAS TE block 73.7 | FAS-TE conf 70.0
Cc1onc(-c2ccccc2)c1C(N)=O	none
Cc1ccc(-n2c(SCC(=O)Nc3cc(S(=O)(=O)N4CCOCC4)ccc3Cl)nc3ccccc3c2=O)cc1	NR3A LBD binder 10, FAS TE block 95 | FAS-TE conf inactive
O=C(CSc1nnc(-c2ccccn2)n1-c1ccccc1)Nc1ccccc1-c1ccccc1	none (no result: NR3A LBD binder, FAS TE block, NadD inh)
N=c1c2c(-c3ccccc3)c(-c3ccccc3)n(CCc3ccccc3)c2ncn1CCO	none (no result: NR3A LBD binder, FAS TE block, NadD inh)
CN(C(=O)c1ccc(NC(=O)Cc2ccc(NC(=O)C3CCCN(S(=O)(=O)c4cccc([N+](=O)[O-])c4)C3)cc2)cc1)C1CCCC1 (stereo unspecified)	FAS TE block 66.2 | FAS-TE conf inactive
CCOC(=O)[C@H]1[C@H]2COc3ccc(Br)cc3[C@@H]2N2C(=O)c3c(C)cc(C)cc3NC(=O)[C@@]12C	FAS TE block 68.4 | FAS-TE conf inactive
CCSC1=N/C(=C\c2ccccc2)C(=O)N1c1ccc(OC)cc1	none
